# “And” between values parts separate entries of the source, which are not always exact repeats. Equal values may be shown once. Out of some 360,000 compounds screened, about 1,600 (0.44%) were called active.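 The calls were made as follows: active = every replicate showing at least 50% inhibition; inconclusive = mean inhibition at least 50% but not in every replicate; inactive = the rest.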 Many of the other results were omitted from the sample, so actives are more common in it than they were. The source holds several records for some structures; these can differ, active in one and inactive in another.
# Biological target: DNA repair protein RAD52 homolog (Homo sapiens) (UniProt P43351)
# Sequence (P43351 whole entry, looked up): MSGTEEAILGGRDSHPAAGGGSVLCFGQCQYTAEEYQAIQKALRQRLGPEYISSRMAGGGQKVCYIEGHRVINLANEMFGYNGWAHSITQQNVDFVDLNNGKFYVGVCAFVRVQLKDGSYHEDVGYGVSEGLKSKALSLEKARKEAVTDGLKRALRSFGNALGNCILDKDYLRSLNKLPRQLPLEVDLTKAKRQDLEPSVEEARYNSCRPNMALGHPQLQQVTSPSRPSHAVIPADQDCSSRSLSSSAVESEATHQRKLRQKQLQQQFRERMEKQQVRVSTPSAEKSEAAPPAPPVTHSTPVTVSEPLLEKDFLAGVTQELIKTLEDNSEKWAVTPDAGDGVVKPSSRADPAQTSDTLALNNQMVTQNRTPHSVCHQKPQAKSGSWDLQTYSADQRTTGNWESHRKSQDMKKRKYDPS
# Experiment: blockers of RAD52 strand annealing activity – biochemical, FRET, single point, set 2, primary screen (AID 651710)
# Conditions: recombinant RAD52 DNA annealing, FRET fluorescence; at 18.7 µM; stronger effect = higher value
row,Structure (SMILES),inhibition
1,CC(=O)c1cccc(-c2cnc3c(NC=O)cc(-c4ccc(N(C)C)cc4)cn23)c1,-47.5% (inactive)
2,C[C@@H]1CN([C@@H](C)CO)S(=O)(=O)c2ccc(/C=C/c3ccccc3)cc2O[C@H]1CN(C)C(=O)C1CC1,14.6% (inactive)
3,O=C(C[C@@H]1C=C[C@@H](NC(=O)C2CCC2)[C@H](CO)O1)NCC1CC1,-2.1% (inactive)
4,CO[C@@H]1CN(C)C(=O)c2ccc(NC(=O)Nc3ccccc3)cc2OC[C@@H](C)N(C(=O)CN(C)C)C[C@H]1C,5.57% (inactive)
5,Cc1cc2oc3ccc(NCCC4CCCN4C)cc3c(=O)c2cc1C (centres undefined),60.4% (active)
6,O=C(Cc1ccccn1)N[C@H]1CC[C@@H](CC(=O)N2CCCCC2)O[C@@H]1CO,-3.74% (inactive)
7,O=C(C1CCCC1)N1[C@H](CO)[C@H]2c3ccccc3N(S(=O)(=O)c3ccccc3)C[C@H]21,-8.44% (inactive)
8,CCS(=O)(=O)N1CCC(N2CCN(c3ccccc3)CC2)CC1,-13% (inactive)
9,COc1cccc(NC(=O)N[C@H]2C=C[C@H](CC(=O)NCc3ccccn3)O[C@@H]2CO)c1,-25.9% (inactive)
10,CN1CCN(C2Cc3ccc(Cl)cc3Sc3ccc(F)cc32)CC1 (centres undefined),54.5% (active)
11,CCCNC(=O)N(C)C[C@H]1Oc2cc(C#CC(C)(C)O)ccc2S(=O)(=O)N([C@H](C)CO)C[C@@H]1C,-3.15% (inactive)
12,C[C@H]1CCCCO[C@H](CN(C)S(=O)(=O)c2ccc(F)cc2)[C@@H](C)CN([C@@H](C)CO)C(=O)c2cc(NS(=O)(=O)c3cn(C)cn3)ccc2O1,-9.68% (inactive)
13,O=C(CN1CCOCC1)N[C@@H]1CC[C@H](CCNS(=O)(=O)c2ccccc2F)O[C@H]1CO,-13.5% (inactive)
14,CN(C)C(=O)C[C@@H]1C[C@@H]2c3cc(NC(=O)c4ccc5c(c4)OCO5)ccc3O[C@@H]2[C@H](CO)O1,5.11% (inactive)
15,CCOCCCNC(=S)Nc1ccc2nc(N3CCN(CC)CC3)cc(C)c2c1,61% (active)
16,C[C@@H]1CN([C@@H](C)CO)C(=O)CCCn2nncc2CO[C@H]1CN(C)C(=O)Nc1ccc(C(F)(F)F)cc1,-10.9% (inactive) and -1.52% (inactive)
17,CCS(=O)(=O)N1CCC2(CC1)CN[C@H](CO)c1c2c2ccc(OC)cc2n1C,5.49% (inactive)
18,COCc1c(C(=O)OCC(=O)Nc2ccc(OC(F)F)cc2)oc2ccccc12,-1.64% (inactive)
19,COc1ccc2c3c(n(C)c2c1)[C@H](CO)N(S(=O)(=O)c1ccc(C)cc1)CC31CCN(C(=O)c2ccccn2)CC1,21.8% (inactive)
20,COC(=O)Cc1nnn2c1[C@H](C)[C@@H](OC)c1cc(Br)ccc1-2,-4.62% (inactive)
21,CC(=O)NCCn1c(SCC(=O)Nc2ccc(C)cc2)nc2ccccc2c1=O,-11.4% (inactive)
22,CO[C@H]1CN(C)C(=O)c2cc(NC(=O)NC(C)C)ccc2OC[C@H](C)N(C(=O)CN(C)C)C[C@H]1C,-12.8% (inactive)

row,Structure (SMILES),inhibition
1,CN(Cc1ccccc1F)c1cc2c(c3c1ccn3C)C1CCC2O1 (centres undefined),61% (active)
2,O=C(C[C@@H]1C[C@@H]2c3cc(NC(=O)Nc4ccccc4F)ccc3O[C@@H]2[C@H](CO)O1)NCCc1ccccc1,2.98% (inactive)
3,C[C@@H]1CCCCO[C@H](CN(C)Cc2ccccc2)[C@@H](C)CN([C@H](C)CO)C(=O)c2cc(NS(=O)(=O)c3ccc(Cl)cc3)ccc2O1,35.2% (inactive) and -9.61% (inactive)
4,Cc1cccc(NC(=S)NCc2ccc3[nH]c4c(c3c2)CCCC4)c1,-21.7% (inactive)
5,O=C(C1CCCC1)N1[C@H](CO)[C@@H](c2ccccc2)C12CN(CCC(F)(F)F)C2,6.31% (inactive)
6,CC=Cc1ccc2n(c1=O)C[C@@H]1[C@@H](CO)[C@H](C(=O)NCC)[C@H]2N1CCC(F)(F)F (mixture of isomers),75.5% (active)
7,CC(C)NC(=O)N(C)C[C@H]1OCCCC[C@H](C)Oc2ccc(NS(=O)(=O)c3ccc(Cl)cc3)cc2C(=O)N([C@@H](C)CO)C[C@H]1C,15.1% (inactive)
8,Cc1noc(C)c1S(=O)(=O)N(C)C[C@H]1Oc2ccc(NC(=O)CCN3CCOCC3)cc2CC(=O)N([C@H](C)CO)C[C@H]1C,-2.41% (inactive)
9,COc1ccc(NC(=O)N(C)C[C@@H]2Oc3ccc(NC(=O)CCC(F)(F)F)cc3C(=O)N([C@@H](C)CO)C[C@H]2C)cc1,-4.28% (inactive)
10,Nc1c(C(=O)OCC(=O)Nc2ccc(OC(F)F)cc2)[nH]c(=O)[nH]c1=O,-4.75% (inactive)
11,CN(C)CCN1CCN(c2cc(-c3cccc(Cl)c3)nc3ccnn23)CC1,91.4% (active)
12,N#Cc1cccc(-c2ccc(C3[C@@H]4CN(C(=O)C5CCC5)C[C@H]3N4)cc2)c1 (some centres undefined),-9.39% (inactive) and 14.7% (inactive)
13,O=C1c2ccccc2-c2ncnc3c(N4CCOCC4)cc(N4CCOCC4)c1c23,3.29% (inactive)
14,O=C(NCCc1ccccn1)c1cc(-c2ccc(Cl)cc2)nc2ccccc12,-15.9% (inactive)
15,Cc1ccc2c(c1)C1CN(C)CCC1N2C(=S)Nc1ccc(OC(F)F)cc1 (centres undefined),-9.14% (inactive)
16,O=C(CN1CCOCC1)N1CC(=O)N2[C@H](C1)[C@H](c1ccc(/C=C/c3ccccc3)cc1)[C@@H]2CO,-3.93% (inactive)
17,OC[C@H]1[C@H](c2ccc(-c3cccnc3)cc2)[C@H]2CN(Cc3ccccn3)CCCCN21,-13.2% (inactive)
18,C[C@H](O)C#Cc1ccc([C@@H]2[C@H](CO)N3CCCCN(CC4CC4)C[C@@H]23)cc1,8.98% (inactive)
19,C[C@H]1CN([C@@H](C)CO)C(=O)c2cccc(NC(=O)C3CCOCC3)c2O[C@@H]1CN(C)C(=O)Nc1cccc2ccccc12,6.23% (inactive)
20,Cc1noc(C)c1S(=O)(=O)Nc1cccc2c1O[C@@H](CN(C)S(=O)(=O)c1cn(C)cn1)[C@@H](C)CN([C@H](C)CO)C2=O,-26.9% (inactive)
21,CC(C)NC(=O)Nc1ccc2c(c1)CC(=O)N([C@H](C)CO)C[C@H](C)[C@@H](CN(C)C(=O)Nc1ccc(F)cc1)O2,16.5% (inactive)
22,CCN(CC)CCOc1ccc2c(c1)C(=NNC(=O)c1ccccn1)c1cc(OCCN(CC)CC)ccc1-2,108% (active)

row,Structure (SMILES),inhibition
1,Cc1nc(N=C(N)N)nc2c(C)cccc12,81.9% (active)
2,CN(C)CC(=O)Nc1ccc2c(c1)[C@@H]1C[C@H](CC(=O)NCc3ccc(-c4ccccc4)cc3)O[C@@H](CO)[C@@H]1O2,43.1% (inactive)
3,NC(N)=Nc1nc(-c2ccccc2)c2cc(Cl)ccc2n1,84.7% (active)
4,CCOC(=O)c1ccc(NC(=O)C2CC(=O)N(c3ccc4c(c3)OCCO4)C2)cc1 (centres undefined),-4.32% (inactive)
5,C[C@H](CO)N1C[C@H](C)[C@H](CN(C)C)Oc2ccc(NC(=O)Nc3ccc(F)cc3)cc2CC1=O,-3.53% (inactive)
6,COc1ccc(NC(=O)Nc2ccc3c(c2)C(=O)N([C@@H](C)CO)C[C@@H](C)[C@H](CN(C)S(=O)(=O)c2cccs2)O3)cc1,-4.93% (inactive)
7,CN1CCC[C@@H]1CCO[C@](C)(c1ccccc1)c1ccc(Cl)cc1,27.4% (inactive)
8,O=C(NCCCN1CCOCC1)c1cn(-c2ccccc2)nc1-c1ccc(F)cc1,-2.27% (inactive)
9,CSc1ccccc1NC(=O)COC(=O)CCCOc1ccc(C)cc1,-13.4% (inactive)
10,CC(C)[C@@H](C)/C=C/[C@@H](C)[C@H]1CC[C@@H]2[C@]1(C)CCC1[C@]23C=C[C@]2(C[C@@H](O)CC[C@]12C)N(c1ccc([N+](=O)[O-])cn1)O3 (some centres undefined),73.5% (active)
11,C[C@H](CO)N1C[C@H](C)[C@H](CN(C)Cc2ccc(C(F)(F)F)cc2)OCCCC[C@H](C)Oc2ccc(NS(=O)(=O)c3ccc(Cl)cc3)cc2C1=O,5.56% (inactive)
12,COc1cccc(S(=O)(=O)Nc2ccc3c(c2)[C@@H]2C[C@@H](CC(=O)NCc4ccc(Cl)cc4)O[C@H](CO)[C@@H]2O3)c1,10.3% (inactive)
13,N#C[C@@H]1[C@@H](c2ccccc2C2=CCCC2)[C@H](CO)N1C(=O)NC1CCCC1,-0.746% (inactive)
14,COCC(=O)NC[C@@H]1[C@@H](c2ccc(C3=CCCC3)cc2)[C@@H](CO)N1C(C)=O,2.17% (inactive)
15,CN(C)C(CNC(=O)c1ccc(OCc2cn3ccccc3n2)cc1)c1ccco1 (centres undefined),-13.9% (inactive)
16,Cc1ccccc1-c1ccc(C2[C@@H]3CN(C(=O)C4CCCCC4)C[C@H]2N3)cc1 (some centres undefined),54.8% (active) and 0.102% (inactive)
17,CCCC#Cc1cnc2c(c1)C(=O)N([C@H](C)CO)C[C@H](C)[C@@H](CN(C)Cc1ccccc1)O2,-1.46% (inactive)
18,COc1cccc(-c2ccc([C@@H]3[C@@H](CO)N4C(=O)CN(C(=O)C5CCCCC5)C[C@H]34)cc2)c1,-17.9% (inactive)
19,Cn1ccc(=Nc2ccc(NC(=O)c3ccc(N=c4ccn(C)c5ccc([N+](=O)[O-])cc45)cc3)cc2)cc1,94.9% (active)
20,CO[C@@H]1CN(C)C(=O)c2ccc(NC(C)=O)cc2OC[C@@H](C)N(Cc2ccc(-c3ccccn3)cc2)C[C@H]1C,20.8% (inactive)

# Reference: PubChem BioAssay AID651710 (Broad Institute, 2012)
